From PubChem BioAssay
SW480 rereplic – A quantitative high throughput screen for small molecules that induce DNA re-replication in SW480 colon adenocarcinoma cells; Potency, µM (top dose mostly 46.1 µM), inactives show at the highest dose re-replication activation, hits mostly activators; 340,000 tested, 1.8% active; SW480 DNA re-replication, Hoechst DNA content imaging, 48 h; also: % of control where 0% means no effect; nearly all actives have a fitted effect of over 55% in size
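Cells (250 per well) received 23 nL compound or DMSO by pin tool and were kept 48 hr at 37 C, 5% CO2. Nuclei were then stained with Hoechst for 40 min and scanned for DNA content.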
TSG101-PTAP inh – qHTS Assay for Iinhibitors of HIV-1 Budding by Blocking the Interaction of PTAP/TSG101; Potency, µM (series often up to 115 µM), for the others: at the highest dose activity change, negative = inhibition, actives largely listed as inhibitors; 340,000 tested, under 10 active; AID 493005, 2010; Fluorescence polarization, FITC-PTAP peptide / Tsg101 binding; Tumor susceptibility gene 101 protein (Homo sapiens), Q99816; active = well fitted inhibition curve with a large enough effect in the main read-out, with a control signal flat, not every such curve was filed as active; inconclusive = small, poorly fitted or top-dose-only effect, or effect the other way, or a change in a side signal; inactive = no such curve, though single readings can be large or run the other way; also: % of control where 0% means no effect
Target sequence (Q99816 whole entry, looked up): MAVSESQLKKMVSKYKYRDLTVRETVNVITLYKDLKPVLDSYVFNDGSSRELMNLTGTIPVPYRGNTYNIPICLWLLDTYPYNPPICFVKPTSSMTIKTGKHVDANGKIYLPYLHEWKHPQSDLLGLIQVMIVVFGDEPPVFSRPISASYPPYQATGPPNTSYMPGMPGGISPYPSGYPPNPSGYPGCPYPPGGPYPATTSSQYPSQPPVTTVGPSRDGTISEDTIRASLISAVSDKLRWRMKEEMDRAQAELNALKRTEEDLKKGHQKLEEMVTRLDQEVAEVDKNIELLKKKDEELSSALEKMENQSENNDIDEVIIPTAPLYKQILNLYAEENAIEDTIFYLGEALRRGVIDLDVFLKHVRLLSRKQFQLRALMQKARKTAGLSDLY
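Fluorescence polarization binding of Tsg101 binding domain (10 uM final) to FITC-labeled PTAP peptide (50 nM final) in HEPES pH 7.5 buffer with NaCl, Tween 20, EDTA, TCEP. Compounds added before peptide; binding 20 min at RT.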
KB-V1 MDR tox – qHTS assay for MDR1-selective chemotherapeutics: Primary screen using the drug-selected MDR subline cells KB-V1; KB-V1 MDR cells viability, CellTiter-Glo, 72 h; 400,000 tested, 3.4% active; Potency, µM (titrated, usually from 46.1 µM), most hits filed as cytotoxic; also: % is scaled to controls: 0 for no effect and ±100 for the full control effect; nearly all actives have a fitted effect of over 60% in size
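Compound-treated KB-V1 multidrug-resistant cells, 72 h, 37 degrees C; viability by CellTiter-Glo. Fitted qHTS curves give the values.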
MCF10A rerep – A quantitative high throughput screen for small molecules that induce DNA re-replication in MCF 10a normal breast cells; MCF 10A DNA re-replication, Hoechst nuclear intensity, 48 h; Potency, µM (doses to about 46.1 µM), inactives show at the highest dose activity, positive = re-replication, actives largely listed as activators; 350,000 tested, 2.9% active; AID 624296, 2012; also: % of control where 0% means no effect; nearly all actives have a fitted effect of over 50% in size
PINK1 expr mod – A Quantitative High throughput Screen to Identify Chemical Modulators of PINK1 Expression | PINK1 immunofluorescence, high-content cytometry, 24 h | Potency, µM (titrated, usually from 76.6 µM), for the others: at the highest dose activation (PINK1 increase), most hits filed as activators | 410,000 tested, 0.2% active; active = well fitted activation curve with a large enough effect; inconclusive = small, poorly fitted or top-dose-only effect; cell line not stated here; also: % of control where 0% means no effect; nearly all actives have a fitted effect of over 65% in size
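Stable cell line, 250 cells/well, 12 h attachment; compounds pinned at 5 concentrations, 24 h; CCCP control. Fixed with nuclear dye, primary antibodies 12 h at 10 degrees C, secondary plus cell stain; laser-scanning cytometer read.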
KB-3-1 tox – qHTS assay for MDR1-selective chemotherapeutics: Primary screen using the parental adenocarcinoma cell KB-3-1 | Potency, µM (doses to about 46.1 µM), hits mostly cytotoxic | KB-3-1 viability, CellTiter-Glo ATP luminescence, 72 h | 400,000 tested, 1.4% active | AID 1347075, 2019; also: % is scaled to controls: 0 for no effect and ±100 for the full control effect; nearly all actives have a fitted effect of over 60% in size
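Here the drug-naive KB-3-1 line serves as comparator for MDR sub-line selectivity; cells received compound titrations, 72 h at 37 °C, then CellTiter-Glo readout.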
Numbers without * were called inactive; [ ] = remark or other dose. Hits are enriched below; roughly 6.8% of the tested compounds scored in any of these assays. Unless noted, calls follow the shape of the dose curve; as a rule, active = well fitted curve in the direction sought with a large enough effect; inconclusive = small, poorly fitted or top-dose-only effect, or another doubt; inactive = no such curve, though single readings can be large; an effect the other way counts as inactive or inconclusive. Potency is read from the fitted curve at half-maximal effect.

How did N#C/C(=C\c1ccc(-c2ccccc2)cc1)c1nc(-c2ccco2)cs1 do in these assays?
SW480 rereplic: 1.0%; TSG101-PTAP inh: -3.3%; KB-V1 MDR tox: inactive; MCF10A rerep: 23.1µM*; PINK1 expr mod: 5.3%; KB-3-1 tox: inactive

What do the screens show for `COc1ccccc1CNC(=O)c1c2c(nc3ccccc13)C(=O)N(C1CCCCC1)C2`?
KB-V1 MDR tox: inactive; PINK1 expr mod: 1.4%; KB-3-1 tox: inactive

Results for CCOc1ccc(-c2cc(C(=O)NCc3ccccc3)c3c(-c4ccc(CC)cc4)[nH]nc3n2)cc1 ?
KB-V1 MDR tox: inactive; PINK1 expr mod: 2.3%; KB-3-1 tox: inactive

How did CCOc1cc(/C=C2\CCCC(C(=O)C(F)(F)F)=C2O)ccc1O do in these assays?
SW480 rereplic: inconclusive; TSG101-PTAP inh: 5.3%; KB-V1 MDR tox: inactive; MCF10A rerep: 18.4µM*; PINK1 expr mod: 0.1%; KB-3-1 tox: inactive

How did COc1ccc(Cn2c(=N)c(C(=O)NC3CCCCC3)cc3c(=O)n4ccccc4nc32)cc1 do in these assays?
SW480 rereplic: 4.61µM*; TSG101-PTAP inh: -0.1%; KB-V1 MDR tox: inactive; MCF10A rerep: 4.11µM*; PINK1 expr mod: 15.8%; KB-3-1 tox: inactive

Results for CCN(CC)c1ccc(CN(C(=O)Cc2coc3ccc(C)cc23)C2CCS(=O)(=O)C2)cc1 (stereo not given) ?
KB-V1 MDR tox: inconclusive; PINK1 expr mod: 0.4%; KB-3-1 tox: inconclusive

What do the screens show for `NC(=O)c1oc2ccccc2c1NC(=O)c1nc2ccccc2s1`?
SW480 rereplic: 17.0%; TSG101-PTAP inh: 0.9%; KB-V1 MDR tox: inactive; MCF10A rerep: 12.3%; PINK1 expr mod: 11.1%; KB-3-1 tox: inactive

Results for NS(=O)(=O)c1ccc(-c2ccc(/C=C3\SC(=S)N(C4CCS(=O)(=O)C4)C3=O)o2)cc1 (stereo not given) ?
SW480 rereplic: 0.7%; TSG101-PTAP inh: inconclusive; KB-V1 MDR tox: inactive; MCF10A rerep: -4.0%; PINK1 expr mod: 0.1%; KB-3-1 tox: inconclusive

Results for Cc1[nH]n(-c2ccc([N+](=O)[O-])cc2)c(=O)c1C=NCCc1c(C)[nH]c2ccccc12 ?
TSG101-PTAP inh: -0.4%; KB-V1 MDR tox: 16.4µM*; MCF10A rerep: 5.7%; PINK1 expr mod: -0.7%; KB-3-1 tox: inactive

How did O=C(NCCCc1nc2ccccc2n1Cc1ccc(F)cc1)C1CCCCC1 do in these assays?
KB-V1 MDR tox: inactive; PINK1 expr mod: 0.6%; KB-3-1 tox: inactive

How did CCOC(=O)c1c(NC(=O)c2nc(S(C)(=O)=O)ncc2Cl)sc(C(C)=O)c1C do in these assays?
PINK1 expr mod: 2.6%

Results for COc1ccc(C(=O)c2cc(OC)c(OC)c(OC)c2)cc1OC ?
SW480 rereplic: 3.66µM*; TSG101-PTAP inh: -0.4%; KB-V1 MDR tox: inactive; MCF10A rerep: 3.66µM*; PINK1 expr mod: 12.1%; KB-3-1 tox: 5.8µM*

Results for Cc1cccc(OCCC(=O)NO)c1 ?
PINK1 expr mod: 4.2%

What do the screens show for `Cc1cccc(NCc2ccccc2O)c1C`?
SW480 rereplic: -10.2%; TSG101-PTAP inh: -3.4%; KB-V1 MDR tox: inactive; MCF10A rerep: 0.4%; PINK1 expr mod: 6.8%; KB-3-1 tox: inactive

Results for COc1cc(C2C3C(=O)N(c4ccc(F)cc4)C(=O)C3ON2c2ccccc2)ccc1O (stereo not given) ?
SW480 rereplic: -4.0%; TSG101-PTAP inh: -4.8%; KB-V1 MDR tox: inactive; MCF10A rerep: 14.1µM*; PINK1 expr mod: 0.1%; KB-3-1 tox: inactive

Results for CCOC(=O)N(NC(=O)C(O)(c1ccccc1)c1ccccc1)c1ccccc1 ?
SW480 rereplic: 2.91µM*; TSG101-PTAP inh: -5.4%; KB-V1 MDR tox: inactive; MCF10A rerep: 4.2%; PINK1 expr mod: 2.6%; KB-3-1 tox: inactive

How did c1ccc(N(c2ccccc2)c2nc(-n3ccnc3)nc(-n3ccnc3)n2)cc1 do in these assays?
SW480 rereplic: 13.6%; TSG101-PTAP inh: -2.8%; KB-V1 MDR tox: inconclusive; MCF10A rerep: 20µM*; PINK1 expr mod: 0.4%; KB-3-1 tox: inactive

What do the screens show for `COc1ccc(-c2ccc3c(c2)S(=O)(=O)c2cccc(C(=O)NCc4cccc(OC(F)(F)F)c4)c2C3=O)cc1OC`?
SW480 rereplic: 10.2%; TSG101-PTAP inh: inconclusive; KB-V1 MDR tox: inactive; MCF10A rerep: 1.84µM*; PINK1 expr mod: 4.47µM*; KB-3-1 tox: inactive

What do the screens show for `COC(=O)c1ccccc1COc1cccn2c(N(C)Cc3cccs3)c(C)nc12`?
KB-V1 MDR tox: 18.4µM*; PINK1 expr mod: inconclusive; KB-3-1 tox: inconclusive

What do the screens show for `Cc1noc(C)c1COC(=O)c1cc(C)n(-c2ccccc2)c1C`?
SW480 rereplic: 9.4%; TSG101-PTAP inh: -4.3%; KB-V1 MDR tox: 7.31µM*; MCF10A rerep: 22.9%; PINK1 expr mod: 5.1%; KB-3-1 tox: inconclusive

Results for CCc1cccc(CC)c1NC(=O)CCCSc1nc2ccccc2s1 ?
TSG101-PTAP inh: 0.2%; KB-V1 MDR tox: 11.6µM*; MCF10A rerep: 15.1%; PINK1 expr mod: 2.9%; KB-3-1 tox: inconclusive

What do the screens show for `CC1c2cc3c(cc2CCN1C(=O)c1cccc(Cl)c1)OCCCO3` (stereo not given)?
SW480 rereplic: -8.7%; TSG101-PTAP inh: 3.0%; KB-V1 MDR tox: 5.8µM*; MCF10A rerep: inconclusive; PINK1 expr mod: 0.4%; KB-3-1 tox: inconclusive

Results for O=C(NCc1ccc(N2CCCC2=O)cc1)c1cnccn1 ?
SW480 rereplic: -0.6%; TSG101-PTAP inh: -10.0%; KB-V1 MDR tox: inactive; MCF10A rerep: 1.4%; PINK1 expr mod: 0.5%; KB-3-1 tox: inactive

How did Cc1nc2ccccc2c(=O)n1CCc1ccccc1 do in these assays?
SW480 rereplic: -3.9%; TSG101-PTAP inh: -5.0%; KB-V1 MDR tox: inactive; MCF10A rerep: 14.0%; PINK1 expr mod: 0.4%; KB-3-1 tox: inactive

What do the screens show for `C=CCC[C@@H](Cc1ccc(F)cc1)C(=O)OC[C@H](Cc1c[nH]c2ccccc12)NC(=O)[C@@H](CC=C)CC(=O)N[C@H](CO)Cc1ccccc1`?
SW480 rereplic: 3.66µM*; TSG101-PTAP inh: -0.1%; KB-V1 MDR tox: inconclusive; MCF10A rerep: 21.5%; PINK1 expr mod: 7.2%; KB-3-1 tox: inactive
